# Test system: PPARg:RXRa (NR concentration 180 nM, RXRa partner concentration 90 nM)
# Assay: PBM binding z-score (relative to random genomic background probes); higher = stronger binding; sequences stand for … in GC…GCGATTGACAGCGTAGAATGAAGG
# Procedure, shortened: (§1)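 Binding z-scores take random background probes as their reference. They come from custom Agilent 4×180K protein-binding microarrays incubated 1 h with ligand-free nuclear receptor dimers, with antibodies against each partner (one per run) detecting binding. Scanned fluorescence was regression-normalized.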
row,Sequence,PBM binding z-score
1,TAGCCTAGGTCATGGGCCAGTAGACCACGCGAAC,4.13
2,ATCGAAAGGTCGAGGTGATTATAGAGAAAGGGAA,3.24
3,CTCGAAAGGTCGGTAGAGGTGAGTATACGGATAA,1.02
4,CCTAGTAGGCCAGGGTCACTCAAGCATTTCGCTT,3.5
5,CCTTACGGGTCACTCCAGGCTATAGCATCGGAGT,2.95
6,CGAACTAGGTCAAGGTCAGTGAATCTCCGCACGC,8.71
7,AGAACGAGGGCACGCTGAGTTCATAGCAGAGTAG,2.52
8,GCCACTGGGGCATCAGCAGGTTACCATAACTTAA,1.72
9,ACTAGTTGGTCAGCTGAGATCACACACAATTCGG,0.977
10,ATTTACGGGTCAACGAGGTTATAGCACGCGTATA,6.73
11,TAGCCTAGGTCATTGGGCAAGTATAGTACGCATC,2.93
12,TCTCGGAGTACACGAAGGTCAGAGCTTTCCAGAG,0.351
13,AGAACGAGGGCACGGTGAGTTGATAGCAGAGTAG,2.7
14,TCAAGCAGGCCAGAGGGTCACTCAAGAGGTACGG,1.67
15,CAAACTAGGTCACAGAGGCCAAAGTCCGTGCGTA,8.81
16,CGTCAAAGTACAACTAAGGTAACGTAAAGCACGC,0.918
17,TCTTGTAGATCAAGCAGGTTAAGAAAGCCTGAGT,-0.57
18,TCATATAGGTAATACAGGTAAAAGTCGGCATCTA,1.61
19,AATACAGGGTCACTAGGCCAGAATAGGTACGAAT,7.89
20,CGAACTAGGTCATTGACAGGAGAGTGAATAGTAA,7.41

row,Sequence,PBM binding z-score
1,ATATGTAGGTTGTCGGGTCATTCAGTTTGCGCAT,2.89
2,TAGCCTGGGTCATGGGCCAGTATACCACGCGAAC,4.11
3,CGTCCAAGGTCAAGGGTCAGTGAAGAGATGACGG,8.85
4,ATCGAAAGATCGACGAGGTGAGTATACACCGTTT,0.902
5,TCTTGTAGATCAAGCAGGTTAAGATAGCCTGAGT,-0.193
6,GCTACTAGTTGAAAGGGCAACCGAATGATTCTCG,3.76
7,TCCGACAGGTGAAGGTAACTCAGGTACGCAGTCG,0.493
8,ATGTGTAGGTTAGCTGGGGTCATTCAGACTAGGC,2.38
9,TATACAGGGTCAATGGCCAGAGTACGAATGTCGA,5.11
10,CGTCAAAGTTCAATGTAACGTAACAGAAAGCAGC,3.65
11,ATATGTAGGTTACATCCGGGTCGTTCAGGCTATG,5.18
12,CCCTACGGGTCACTGACAGGTTATAGCATTTGGA,3.55
13,AGTCAAAGTTCATCTAGGTAACGCAAGATATGCT,6.39
14,CGTCCAAGATCAATGCTAGGTCAGTGAAAGCATT,-0.0678
15,TAGCCTAGGTCATTCAGGAGCCAGTATAGAAAGC,1.84
16,CCTGCTAGGTCAATGTTCAGCTAAAGCAGCTCGC,2.51
17,TCCAGTAGGTTAGGGGCATTCAGAATGGCGTCGA,1.87
18,TCGCGGAGGACACGAAGGTCAGAGCTTTCCAGAG,0.306
19,CGAAGTAGGTCATCCAGGACAGTGAATACATTGA,8.31

# Test system: PPARg:RXRa 270nM:90nM, anti-RXR (NR concentration 270 nM, RXRa partner concentration 90 nM)
# Assay: as above
# Procedure, shortened: as §1
row,Sequence,PBM binding z-score
1,TAGCCTAGGTCATGGGCCAGTAGACCACGCGAAC,3.94
2,ATCGAAAGGTCGAGGTGATTATAGAGAAAGGGAA,3.59
3,CTCGAAAGGTCGGTAGAGGTGAGTATACGGATAA,1.75
4,CCTAGTAGGCCAGGGTCACTCAAGCATTTCGCTT,4.07
5,CCTTACGGGTCACTCCAGGCTATAGCATCGGAGT,3.31
6,CGAACTAGGTCAAGGTCAGTGAATCTCCGCACGC,6.93
7,AGAACGAGGGCACGCTGAGTTCATAGCAGAGTAG,2.43
8,GCCACTGGGGCATCAGCAGGTTACCATAACTTAA,1.82
9,ACTAGTTGGTCAGCTGAGATCACACACAATTCGG,0.171
10,ATTTACGGGTCAACGAGGTTATAGCACGCGTATA,6.17
11,TAGCCTAGGTCATTGGGCAAGTATAGTACGCATC,3.07
12,TCTCGGAGTACACGAAGGTCAGAGCTTTCCAGAG,1.35
13,AGAACGAGGGCACGGTGAGTTGATAGCAGAGTAG,2.19
14,TCAAGCAGGCCAGAGGGTCACTCAAGAGGTACGG,2.69
15,CAAACTAGGTCACAGAGGCCAAAGTCCGTGCGTA,7.33
16,CGTCAAAGTACAACTAAGGTAACGTAAAGCACGC,0.504
17,TCTTGTAGATCAAGCAGGTTAAGAAAGCCTGAGT,1.21
18,TCATATAGGTAATACAGGTAAAAGTCGGCATCTA,2.58
19,AATACAGGGTCACTAGGCCAGAATAGGTACGAAT,6.5
20,CGAACTAGGTCATTGACAGGAGAGTGAATAGTAA,6.44

row,Sequence,PBM binding z-score
1,ATATGTAGGTTGTCGGGTCATTCAGTTTGCGCAT,3.27
2,TAGCCTGGGTCATGGGCCAGTATACCACGCGAAC,3.94
3,CGTCCAAGGTCAAGGGTCAGTGAAGAGATGACGG,7.9
4,ATCGAAAGATCGACGAGGTGAGTATACACCGTTT,-0.253
5,TCTTGTAGATCAAGCAGGTTAAGATAGCCTGAGT,1.27
6,GCTACTAGTTGAAAGGGCAACCGAATGATTCTCG,5.17
7,TCCGACAGGTGAAGGTAACTCAGGTACGCAGTCG,1.09
8,ATGTGTAGGTTAGCTGGGGTCATTCAGACTAGGC,3.24
9,TATACAGGGTCAATGGCCAGAGTACGAATGTCGA,4.94
10,CGTCAAAGTTCAATGTAACGTAACAGAAAGCAGC,4.35
11,ATATGTAGGTTACATCCGGGTCGTTCAGGCTATG,4.47
12,CCCTACGGGTCACTGACAGGTTATAGCATTTGGA,3.77
13,AGTCAAAGTTCATCTAGGTAACGCAAGATATGCT,6.35
14,CGTCCAAGATCAATGCTAGGTCAGTGAAAGCATT,-0.118
15,TAGCCTAGGTCATTCAGGAGCCAGTATAGAAAGC,2.24
16,CCTGCTAGGTCAATGTTCAGCTAAAGCAGCTCGC,3.63
17,TCCAGTAGGTTAGGGGCATTCAGAATGGCGTCGA,3.55
18,TCGCGGAGGACACGAAGGTCAGAGCTTTCCAGAG,1.15
19,CGAAGTAGGTCATCCAGGACAGTGAATACATTGA,7.05

# Reference: the supplement of paper PMC6555819
